PubChem BioAssay
Unmarked numbers belong to inactive results. The rule behind the calls is not given here.

These molecules were tested against Pantothenate synthetase (Mycobacterium tuberculosis (strain ATCC 25618 / H37Rv)) (UniProt P9WIL5) (assay: Recombinant Mtb pantothenate synthetase (PanC) inhibitors, coupled enzyme, confirmatory (AID 375;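 note: 0% = full reaction with vehicle and 100% = no enzyme background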)). Conditions: coupled enzyme assay; at 10 µM, active compounds read high.
Chain of Pantothenate synthetase (Mycobacterium tuberculosis (strain ATCC 25618 / H37Rv)) (P9WIL5 whole entry, looked up): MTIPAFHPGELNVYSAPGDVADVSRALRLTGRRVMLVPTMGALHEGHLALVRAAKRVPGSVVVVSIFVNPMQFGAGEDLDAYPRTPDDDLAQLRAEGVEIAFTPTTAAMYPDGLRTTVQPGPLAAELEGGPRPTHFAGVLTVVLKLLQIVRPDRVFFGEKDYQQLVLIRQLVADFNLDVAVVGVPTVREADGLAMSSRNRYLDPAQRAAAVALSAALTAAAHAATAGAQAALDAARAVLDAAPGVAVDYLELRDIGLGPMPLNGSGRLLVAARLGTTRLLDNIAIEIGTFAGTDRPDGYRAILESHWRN

Compound	inhibition
CCOc1ccc(C(=O)OCc2nnc(-c3cccs3)o2)cc1OC	0%
CCCC(=O)OCCn1c(Br)nc2c1c(=O)[nH]c(=O)n2C	7%
C=CCSc1nnc(Cc2c(C)[nH]c3ccccc23)o1	0%
Cc1ccccc1N1CC(c2nc3ccccc3[nH]2)CC1=O (centres undefined)	0%
COCCn1c(C)cc(C(=O)COC(=O)CCN2C(=O)c3ccccc3C2=O)c1C	0%
c1ccc(-n2c(Sc3cnccn3)nnc2-c2cccs2)cc1	0%
Cc1nn(C)c(C)c1S(=O)(=O)N1CCCC(C(=O)N2CCN(c3ccc(Cl)cc3)CC2)C1 (centres undefined)	0%
CCc1nnc(NC(=O)CCC(=O)Nc2ccccc2)s1	4%
CNC(=O)CSc1nnc(-c2ccc(S(=O)(=O)N3CCCC3)cc2)n1-c1cccc(C)c1C	0%
Cc1cccc(CCNC(=O)CCc2nc(-c3ccccc3F)no2)c1	0%
CCn1cc(C(=O)O)c(=O)c2cc(F)c(N3CCNCC3)cc21	0%
Cc1ccc(C(C)n2cc(C(=O)NCCN3CCN(C)CC3)nn2)cc1 (centres undefined)	0%
Cc1nc(SCC(=O)NCc2ccco2)c2c(C)c(C)sc2n1	5%
COc1cccc(CNC(=O)Cn2c(=O)oc3ccccc32)c1OC	0%
O=C(Cc1c(F)cccc1Cl)Nc1ccncc1	6%
O=C(/C=N/O)Nc1cccnc1	0%
O=C(NCc1cccs1)C1CCCN(c2ncccn2)C1 (centres undefined)	0%
COc1ccccc1C1c2c(oc3ccc(Cl)cc3c2=O)C(=O)N1c1cc(C)on1 (centres undefined)	0%
CCOP(=O)(c1ccc(N(C)C)cc1)C(O)c1ccccc1OC (centres undefined)	5%
CC(=O)N(CCc1ccccc1C)Cc1cc2cc3c(cc2[nH]c1=O)OCO3	7%
CCCc1nc2ccccc2c(=O)n1NC(=O)c1c(O)c2cccc3c2n(c1=O)CCC3	0%
Cc1nnc(C)n1/N=C/c1cccc(Oc2ccccc2)c1	1%
COc1cc(S(=O)(=O)N2CCOCC2)ccc1NC(=O)COC(=O)C12CC3CC(CC(C3)C1)C2	1%
O=C(O)CCc1ccc(-c2ccc(F)cc2)n1CC(=O)O	0%
